Only some compounds are listed: those with a hit (about 5.4% of all), similar ones and a draw of the others.
Gal4-VP16 FLuc – VP16 counterscreen qHTS for inhibitors of ROR gamma transcriptional activity. actives 3.5% (n = 310,000). Potency, µM (titrated, usually from 53.6 µM), usual class: inhibitors. Drosophila S2 Gal4-VP16 UAS-luciferase, luminescence, 20 h. AID 2546, 2010;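 also: Gal4-VP16 expression switched on by copper sulfate through the metallothionein promoter; nearly all actives have a fitted effect of over 50% in size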
p53 reactivation – qHTS assay for re-activators of p53 using a Luc reporter. H1299 p53-A138V BP100-luciferase reporter, luminescence, 24 h. Potency, µM (doses to about 92.2 µM), usual class: activators. actives 0.063% (n = 320,000). AID 504706, 2011; also: nearly all actives have a fitted effect of over 45% in size
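p53-null H1299 cells stably carrying temperature-sensitive p53-A138V and a BP100-luciferase reporter were pinned with compounds (4-point, 1:5 series) and held 24 hrs at 37 deg C. Luminescence was read 10 min after detection reagent.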
Six1-Eya2 blk – qHTS Assay for Inhibitors of the Six1/Eya2 Interaction; AlphaScreen GST-Six1/His-Eya2 binding, biochemical; hits give low values; activity change, % (test concentration not listed); actives 0.56% (n = 360,000); AID 651725, 2012; in the data active = activity change below about -65%; inconclusive = mostly about -30% to -63%
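Compounds are tested against tagged Six1 and Eya2 proteins bridged by glutathione donor and nickel acceptor beads; after a one-hour incubation at 37 °C without light, AlphaScreen emission is recorded.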
CtBP-E1A blk – qHTS Assay for Inhibitors of the CtBP/E1A Interaction; CtBP / adenovirus E1A interaction (AlphaScreen); AlphaScreen GST-E1A/His-CtBP binding, 1536-well; hits give low values; AID 651724, 2012; activity change, % (concentration not given with the values); actives 0.49% (n = 340,000); in the data active = activity change below about -65%; inconclusive = mostly about -30% to -63%
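In 5 uL wells, 23 nL compound meets equimolar GST-E1A and His-CtBP (5X stock 125 nM each) for 2 h, 37 °C. Beads (5X, 50 ug/mL) then 1 h, 37 °C, dark.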
RORgamma inh – qHTS for inhibitors of ROR gamma transcriptional activity | Nuclear receptor ROR-gamma (Mus musculus), P51450 | Potency, µM (titrated, usually from 53.6 µM), usual class: inhibitors | actives 5.4% (n = 310,000) | Drosophila S2 Gal4-RORgamma UAS-luciferase reporter, 20 h; also: nearly all actives have a fitted effect of over 60% in size
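Drosophila Schneider cells stably carrying a metallothionein-driven Gal4 DBD–ROR gamma fusion and a UAS-Photinus luciferase reporter were exposed to compound for 1 hr, then induced with copper sulfate (700 uM final) for 20 hr at ambient temperature before luminescence reading.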
Each line names hits and unclear results; the compound was inactive in the other large screens. Unless noted, calls follow the shape of the dose curve; as a rule, active = well fitted curve in the direction sought with a large enough effect; inconclusive = small, poorly fitted or top-dose-only effect, or another doubt; inactive = no such curve, though single readings can be large; an effect the other way counts as inactive or inconclusive.

O=Cc1coc2ccc3ccccc3c2c1=O	none
CCOC(=O)C(NC(=O)CC)(Nc1nc2c(s1)CCCC2)C(F)(F)F (configuration not stated)	none
COc1ccc(-c2n[nH]c(=S)nc2-c2ccc(OC)cc2)cc1	Gal4-VP16 FLuc inconclusive, RORgamma inh 7.08µM
COc1cccc(Nc2ncc3nc(C)c(=O)n(C[C@H]4CCCO4)c3n2)c1	RORgamma inh inconclusive (no result: p53 reactivation, Six1-Eya2 blk, CtBP-E1A blk)
Cc1onc(-c2c(F)cccc2Cl)c1C(=O)Nc1nnc(C(F)(F)F)s1	Gal4-VP16 FLuc inconclusive, RORgamma inh inconclusive
CC(C)C(=O)NC(c1ccc([N+](=O)[O-])cc1)c1c(O)ccc2ccccc12 (configuration not stated)	Gal4-VP16 FLuc 12.6µM, RORgamma inh inconclusive
CCN1C=CC(=C2C(=O)c3ccccc3C2=O)C=C1	Gal4-VP16 FLuc 0.32µM, RORgamma inh inconclusive
COCCCNC(=O)C[C@@H]1C[C@@]2(C(=O)OC)CC(C)(C)CC=C2N(Cc2ccc3c(c2)OCO3)C1=O	none (no result: Gal4-VP16 FLuc, p53 reactivation, RORgamma inh)
COc1ccc(S(=O)(=O)N2CCCC(C(=O)NCCC(C)C)C2)cc1 (configuration not stated)	none
O=C(NC(=S)NCc1ccco1)c1ccc(Br)cc1	Gal4-VP16 FLuc 15.8µM, RORgamma inh 14.1µM
CNC(=S)N/N=C1\C(=O)c2cccc3cccc1c23	Gal4-VP16 FLuc 2.5µM, RORgamma inh 0.5µM
CCOC(=O)c1sc(NNC(=O)c2ccc(C)cc2)nc1C	Gal4-VP16 FLuc inconclusive, RORgamma inh 0.794µM
O=C(NC(=S)NCc1ccccc1)c1ccccc1	Gal4-VP16 FLuc inconclusive, RORgamma inh 3.2µM
COc1ccc(NC(=O)c2cnn(-c3ccccc3)c2C)cc1	RORgamma inh inconclusive (no result: p53 reactivation, CtBP-E1A blk)
CN(C)c1ccc2c(-c3ccccc3)c3ccc(=[N+](C)C)cc-3oc2c1	Gal4-VP16 FLuc 3.2µM, RORgamma inh inconclusive (no result: p53 reactivation, Six1-Eya2 blk, CtBP-E1A blk)
CCOC(=O)C(C)On1c(SC(C)C(=O)OCC)nc2ccccc2c1=O (configuration not stated)	none
O=C(Cc1ccccc1)Nc1ccccc1C(=O)Nc1ccccc1	RORgamma inh inconclusive
Cc1ccc(NC(CC(=O)c2ccccc2)c2ccc(F)cc2)cc1 (configuration not stated)	p53 reactivation inconclusive
Cc1ccc(NC(=S)N2CC(C)OC(C)C2)cc1C (configuration not stated)	Gal4-VP16 FLuc inconclusive, RORgamma inh 16µM
COc1ccc(CNc2ccc(C(=O)O)cc2)cc1	Gal4-VP16 FLuc 0.63µM, p53 reactivation inconclusive, RORgamma inh 1.3µM
COc1ccccc1/C=C/C(=O)NCC(=O)N/N=C/c1ccccc1	none
FC(F)(F)c1cccc(NC(=S)NCc2ccc(Cl)cc2)c1	Gal4-VP16 FLuc inconclusive, RORgamma inh 8.9µM
Cc1cc2nc(CCN(C(=S)NCC(C)C)C3CCCC3)[nH]c2cc1C	Gal4-VP16 FLuc inconclusive, RORgamma inh 7.1µM
O=[N+]([O-])c1cccc(C2Nc3ccccc3CO2)c1 (configuration not stated)	none (no result: Gal4-VP16 FLuc, p53 reactivation, RORgamma inh)
COc1cc(CN2CCNC(=O)C2CC(=O)N(C)CCCN2CCOCC2)cc(OC)c1 (configuration not stated)	none
CC(C)(C)C(=O)Nc1ccc(/C=C/C(=O)c2ccco2)cc1	RORgamma inh 10µM
CC(C)[C@H](NC(=O)OC(C)(C)C)c1cc(C(=O)N[C@@H](C)c2ccccc2)c(N)s1	none (no result: Gal4-VP16 FLuc, p53 reactivation, RORgamma inh)
Cn1nnc(NC(=S)NC(=O)c2cc3ccccc3o2)n1	Gal4-VP16 FLuc 6.3µM, RORgamma inh 1.1µM (no result: CtBP-E1A blk)
O=C(NC(C(=O)N/N=C/c1cccc2ccccc12)c1n[nH]c(=O)c2ccccc12)c1ccccc1 (configuration not stated)	RORgamma inh inconclusive
COc1ccc(C(=O)N2CCN(c3ncnc4c(-c5ccccc5)nsc34)CC2)cc1	none
CCCCCCCC1Cc2ccccc2C(C(C(=O)OC)C(=O)OC)N1C(=O)OC (configuration not stated)	none (no result: p53 reactivation, Six1-Eya2 blk, CtBP-E1A blk)
CC(Oc1ccc(F)cc1)C(=O)Nc1ccccc1N1CCCCC1 (configuration not stated)	Gal4-VP16 FLuc inconclusive, RORgamma inh inconclusive
CCc1ccc(CNC(=O)c2ccc3nc(C4CCCCC4)oc3c2)nc1	Gal4-VP16 FLuc 11µM, p53 reactivation inconclusive, RORgamma inh 6.3µM (no result: Six1-Eya2 blk, CtBP-E1A blk)
Cc1ccccc1CS(=O)(=O)c1ncc(Cl)c(C(=O)Nc2ccc(F)cc2)n1	Gal4-VP16 FLuc inconclusive, RORgamma inh inconclusive (no result: CtBP-E1A blk)
CNC(=S)N/N=C/c1ccc(N(C)C)cc1	Gal4-VP16 FLuc 7.1µM, RORgamma inh 1.6µM
COc1ccc2c(c1)[nH]c1c(N3CCN(Cc4ccc5c(c4)OCO5)CC3)ncnc12	Gal4-VP16 FLuc 10µM, Six1-Eya2 blk inconclusive, RORgamma inh inconclusive

Source: PubChem (National Center for Advancing Translational Sciences (NCATS))
